Measured values from article PMC5540273 (PLoS ONE, 2017).

How the values were obtained:
Conditions in all cases: concentration: 1 μM,replicates: in singlicate; n = 1
HASPIN = test system: T1, HASPIN
T1 construct: gene GSG2

HCK = test system: HCK
HIPK1 = test system: HIPK1
HIPK2 = test system: HIPK2
HIPK3 = test system: HIPK3
HIPK4 = test system: HIPK4
HPK1 = test system: HPK1
HUNK = test system: HUNK
ICK = test system: ICK
IGF1R = test system: IGF1R
IKK-alpha = test system: T2, IKK-alpha
T2 construct: gene CHUK

IKK-beta = test system: T3, IKK-beta
T3 construct: gene IKBKB

IKK-epsilon = test system: T4, IKK-epsilon
T4 construct: gene IKBKE

INSRR = test system: INSRR
INSR = test system: INSR
IRAK1 = test system: IRAK1
IRAK3 = test system: IRAK3
IRAK4 = test system: IRAK4
ITK = test system: ITK
[1] = test system: JAK1(JH1domain-catalytic)
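Further: KINOMEscan kinase panel screen.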

O=C(NCC1CC1)c1ccc(-c2cc(C(=O)NC3CC3)ccc2F)cc1 [GW810445]
%Inh (HASPIN): 2% | %Inh (HCK): 10% | %Inh (HIPK1): 0% | %Inh (HIPK2): 0% | %Inh (HIPK3): 0% | %Inh (HIPK4): 12% | %Inh (HPK1): 0% | %Inh (HUNK): 56% | %Inh (ICK): 0% | %Inh (IGF1R): 0% | %Inh (IKK-alpha): 0% | %Inh (IKK-beta): 0% | %Inh (IKK-epsilon): 0% | %Inh (INSRR): 0% | %Inh (INSR): 0% | %Inh (IRAK1): 0% | %Inh (IRAK3): 1% | %Inh (IRAK4): 0% | %Inh (ITK): 0% | %Inh [1]: 0%

O=C(Nc1cccc(Oc2ccc3nccn3n2)c1)Nc1cccc(C(F)(F)F)c1
%Inh (HASPIN): 0% | %Inh (HCK): 27% | %Inh (HIPK1): 7% | %Inh (HIPK2): 33% | %Inh (HIPK3): 1% | %Inh (HIPK4): 17% | %Inh (HPK1): 0% | %Inh (HUNK): 22% | %Inh (ICK): 0% | %Inh (IGF1R): 3% | %Inh (IKK-alpha): 34% | %Inh (IKK-beta): 0% | %Inh (IKK-epsilon): 0% | %Inh (INSRR): 15% | %Inh (INSR): 0% | %Inh (IRAK1): 13% | %Inh (IRAK3): 23% | %Inh (IRAK4): 0% | %Inh (ITK): 0% | %Inh [1]: 27%

Cn1ccc2ncnc(Oc3ccc(NC(=O)Nc4cncc(C(F)(F)F)c4)c(Cl)c3)c21
%Inh (HASPIN): 0% | %Inh (HCK): 14% | %Inh (HIPK1): 10% | %Inh (HIPK2): 0% | %Inh (HIPK3): 0% | %Inh (HIPK4): 0% | %Inh (HPK1): 0% | %Inh (HUNK): 0% | %Inh (ICK): 0% | %Inh (IGF1R): 0% | %Inh (IKK-alpha): 0% | %Inh (IKK-beta): 0% | %Inh (IKK-epsilon): 0% | %Inh (INSRR): 0% | %Inh (INSR): 0% | %Inh (IRAK1): 0% | %Inh (IRAK3): 0% | %Inh (IRAK4): 0% | %Inh (ITK): 0% | %Inh [1]: 0%

Cn1cc(-c2cccc3c(N)c(C(N)=O)nnc23)cn1
%Inh (HASPIN): 96.5% | %Inh (HCK): 13% | %Inh (HIPK1): 68% | %Inh (HIPK2): 62% | %Inh (HIPK3): 67% | %Inh (HIPK4): 18% | %Inh (HPK1): 0% | %Inh (HUNK): 0% | %Inh (ICK): 24% | %Inh (IGF1R): 0% | %Inh (IKK-alpha): 28% | %Inh (IKK-beta): 39% | %Inh (IKK-epsilon): 0% | %Inh (INSRR): 9% | %Inh (INSR): 19% | %Inh (IRAK1): 31% | %Inh (IRAK3): 9% | %Inh (IRAK4): 17% | %Inh (ITK): 15% | %Inh [1]: 9%

C[C@@H]1CCN(C(=O)N2CCCC2)C[C@@H]1N(C)c1ncnc2[nH]ccc12
%Inh (HASPIN): 30% | %Inh (HCK): 0% | %Inh (HIPK1): 25% | %Inh (HIPK2): 0% | %Inh (HIPK3): 22% | %Inh (HIPK4): 2% | %Inh (HPK1): 0% | %Inh (HUNK): 0% | %Inh (ICK): 13% | %Inh (IGF1R): 0% | %Inh (IKK-alpha): 23% | %Inh (IKK-beta): 19% | %Inh (IKK-epsilon): 17% | %Inh (INSRR): 12% | %Inh (INSR): 0% | %Inh (IRAK1): 6% | %Inh (IRAK3): 8% | %Inh (IRAK4): 0% | %Inh (ITK): 0% | %Inh [1]: 99.6%

CC(=O)Nc1nc2cnc(Nc3cc(NC(=O)c4cccc(CC(C)(C)C#N)c4)ccc3C)nc2s1
%Inh (HASPIN): 0% | %Inh (HCK): 32% | %Inh (HIPK1): 29% | %Inh (HIPK2): 10% | %Inh (HIPK3): 6% | %Inh (HIPK4): 13% | %Inh (HPK1): 0% | %Inh (HUNK): 2% | %Inh (ICK): 44% | %Inh (IGF1R): 9% | %Inh (IKK-alpha): 0% | %Inh (IKK-beta): 1% | %Inh (IKK-epsilon): 28% | %Inh (INSRR): 4% | %Inh (INSR): 16% | %Inh (IRAK1): 9% | %Inh (IRAK3): 27% | %Inh (IRAK4): 8% | %Inh (ITK): 0% | %Inh [1]: 27%

COc1cccc(C2=C(Nc3cccc(Cl)c3)C(=O)NC2=O)c1 [SB-341556]
%Inh (HASPIN): 0% | %Inh (HCK): 0% | %Inh (HIPK1): 19% | %Inh (HIPK2): 0% | %Inh (HIPK3): 33% | %Inh (HIPK4): 0% | %Inh (HPK1): 47% | %Inh (HUNK): 0% | %Inh (ICK): 33% | %Inh (IGF1R): 7% | %Inh (IKK-alpha): 39% | %Inh (IKK-beta): 47% | %Inh (IKK-epsilon): 0% | %Inh (INSRR): 0% | %Inh (INSR): 13% | %Inh (IRAK1): 46% | %Inh (IRAK3): 0% | %Inh (IRAK4): 52% | %Inh (ITK): 13% | %Inh [1]: 7%

CSc1nccc(-c2c(-c3ccc(F)cc3)ncn2CCCN2CCOCC2)n1.Cl [SB-217146]
%Inh (HASPIN): 0% | %Inh (HCK): 14% | %Inh (HIPK1): 40% | %Inh (HIPK2): 0% | %Inh (HIPK3): 8% | %Inh (HIPK4): 0% | %Inh (HPK1): 0% | %Inh (HUNK): 13% | %Inh (ICK): 0% | %Inh (IGF1R): 0% | %Inh (IKK-alpha): 0% | %Inh (IKK-beta): 0% | %Inh (IKK-epsilon): 0% | %Inh (INSRR): 0% | %Inh (INSR): 2% | %Inh (IRAK1): 25% | %Inh (IRAK3): 0% | %Inh (IRAK4): 0% | %Inh (ITK): 6% | %Inh [1]: 0%

Cc1ccc(C(=O)Nc2ccc(Oc3ccc4nc(NC(=O)C5CC5)cn4c3)c(F)c2)c(=O)n1-c1ccccc1
%Inh (HASPIN): 0% | %Inh (HCK): 96.6% | %Inh (HIPK1): 29% | %Inh (HIPK2): 0% | %Inh (HIPK3): 0% | %Inh (HIPK4): 72% | %Inh (HPK1): 56% | %Inh (HUNK): 22% | %Inh (ICK): 0% | %Inh (IGF1R): 0% | %Inh (IKK-alpha): 61% | %Inh (IKK-beta): 56% | %Inh (IKK-epsilon): 0% | %Inh (INSRR): 0% | %Inh (INSR): 0% | %Inh (IRAK1): 0% | %Inh (IRAK3): 44% | %Inh (IRAK4): 0% | %Inh (ITK): 57% | %Inh [1]: 14%

COc1cc2ncn(-c3cc(OCC4CCCCC4)c(C(N)=O)s3)c2cc1OC [GSK204559]
%Inh (HASPIN): 0% | %Inh (HCK): 0% | %Inh (HIPK1): 9% | %Inh (HIPK2): 0% | %Inh (HIPK3): 0% | %Inh (HIPK4): 68% | %Inh (HPK1): 39% | %Inh (HUNK): 0% | %Inh (ICK): 0% | %Inh (IGF1R): 5% | %Inh (IKK-alpha): 0% | %Inh (IKK-beta): 2% | %Inh (IKK-epsilon): 0% | %Inh (INSRR): 0% | %Inh (INSR): 14% | %Inh (IRAK1): 0% | %Inh (IRAK3): 12% | %Inh (IRAK4): 9% | %Inh (ITK): 13% | %Inh [1]: 0%
